Assay outcomes: PubChem, Broad Institute
C diff growth – blocks growth of Clostridium difficile | AID 1259249 | Clostridium difficile clinical isolate growth, OD600, 24 h; active compounds read low | growth activity, negative = inhibition, % at 16 µg/mL (by protocol) | hit rate 0.25% among 86,000;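 active means mean growth activity at or below -80% and every replicate also at or below -80%; inconclusive means mean at or below -80% but some replicate above -80%; inactive means mean growth activity above -80%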
Pf Dd2 inh – P. falciparum Dd2 growth inhibition; activity change, % at 10 µM; SYBR Green, 72 h; active compounds read low; hit rate 2.3% among 94,000; in the data active means activity change below about -80%; inconclusive means no clear call, values can overlap the other calls
T cruzi growth-1 – inhibitors of T. cruzi proliferation; T. cruzi beta-gal in NIH3T3, GalScreen luminescence, 90 h; hit rate 5.9% among 77,000; inhibition, % at 8.34 µM;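 active means mean inhibition above about 93%, with at least 55% of replicates each passing it, limit read from the data, passing the limit was not always enough; inconclusive means only one of those two conditions holds; inactive means neither condition holds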
T cruzi growth-2 – inhibitors of T. cruzi proliferation. shares compounds with T cruzi growth-1. T. cruzi beta-gal in NIH3T3, GalScreen luminescence, 90 h. inhibition, % at 8.35 µM. hit rate 72% among 5,600. AID 651739;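 active means mean replicate inhibition above about 95% and at least 55% of replicates individually reaching it, limit read from the data; inconclusive means only one of the two criteria is met; inactive means neither criterion is met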
T cruzi growth-3 – inhibitors of T. cruzi proliferation. shares compounds with T cruzi growth-1. T. cruzi beta-gal in NIH3T3, GalScreen luminescence, 90 h. inhibition, % at 2.09 µM. hit rate 21% among 5,600;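 active means mean inhibition above about 95%, with at least 55% of replicates also reaching it, limit read from the data; inconclusive means meets just one of the two conditions; inactive means meets neither condition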
NIH3T3 tox – kills mouse NIH/3T3 fibroblasts | shares compounds with T cruzi growth-1 | NIH/3T3 viability, CellTiter-Glo ATP luminescence, 90 h | cytotoxicity (signal decrease), % at 8.35 µM | hit rate 14% among 5,600 | AID 651742;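 active means mean signal decrease across replicates above about 35% based on untreated-well scatter, with enough replicates individually passing, limit read from the data; inconclusive means no rule stated though some were filed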
NIH3T3 tox 2 – cytotoxicity in mouse NIH/3T3 fibroblasts; AID 651744; NIH/3T3 viability, CellTiter-Glo ATP luminescence, 90 h; shares compounds with T cruzi growth-1; inhibition, % at 24.9 µM; hit rate 56% among 5,600;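 active means mean loss of cell viability signal at or above a set limit, and enough replicates individually reaching it; inconclusive means meets only the mean limit or only the replicate share; inactive means meets neither condition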
Large screens that a line does not name were inactive (follow-up assays come after a bar, where shown). An excerpt weighted towards active compounds, which were near 6.7% of everything screened.

CCC(=O)N(C)C[C@H]1Oc2ncc(-c3ccc(C(=O)N(C)C)cc3)cc2C(=O)N([C@H](C)CO)C[C@@H]1C	none
Cc1ccccc1-c1ccc([C@H]2[C@@H](CO)N3CCCCN(C(=O)NC4CCCC4)C[C@@H]23)cc1	T cruzi growth-1 106.0 | T cruzi growth-2 108.1 | T cruzi growth-3 inactive | NIH3T3 tox inactive | NIH3T3 tox 2 80.8
COc1cccc(C#Cc2ccc3c(c2)O[C@@H](CN(C)C(C)=O)[C@H](C)CN([C@@H](C)CO)S3(=O)=O)c1	T cruzi growth-1 inconclusive | T cruzi growth-2 107 | T cruzi growth-3 inactive | NIH3T3 tox inconclusive | NIH3T3 tox 2 35
CC(C)NC(=O)N(C)C[C@H]1Oc2cc(C#Cc3ccccn3)ccc2S(=O)(=O)N([C@@H](C)CO)C[C@H]1C	none
C[C@H](CO)N1C[C@H](C)[C@H](CN(C)Cc2ccc(C(F)(F)F)cc2)Oc2c(NC(=O)c3nc4ccccc4s3)cccc2C1=O	Pf Dd2 inh -87, T cruzi growth-1 97 (no result: C diff growth) | T cruzi growth-2 100 | T cruzi growth-3 98 | NIH3T3 tox inactive | NIH3T3 tox 2 93
O=C(N[C@H]1CC[C@@H](CCNS(=O)(=O)c2ccc(F)cc2)O[C@H]1CO)C1CCOCC1	none (no result: C diff growth)
COc1ccc2c3c([nH]c2c1)[C@@H](CO)N(Cc1ccccn1)CC31CCN(C(C)=O)CC1	none (no result: T cruzi growth-1)
CO[C@@H]1CN(C)C(=O)c2cc(NS(C)(=O)=O)ccc2OC[C@H](C)N(C)C[C@H]1C	none (no result: C diff growth)
N#C[C@@H]1[C@H](c2ccccc2)[C@@H](CO)N1C(=O)c1cc(Cl)cc(Cl)c1	none
COc1ccccc1C#Cc1ccc([C@H]2[C@H](CO)N3CCCCN(C(=O)C4CC4)C[C@@H]23)cc1	T cruzi growth-1 106 | T cruzi growth-2 109 | T cruzi growth-3 inactive | NIH3T3 tox inactive | NIH3T3 tox 2 104
C[C@H]1CN([C@@H](C)CO)S(=O)(=O)c2ccc(/C=C/c3ccccc3)cc2O[C@@H]1CN(C)Cc1cccnc1	none
COc1ccc(NC(=O)N(C)C[C@H]2OCCCC[C@H](C)Oc3ccc(N(C)C)cc3C(=O)N([C@H](C)CO)C[C@@H]2C)cc1	T cruzi growth-1 100 | T cruzi growth-2 inactive | T cruzi growth-3 inactive | NIH3T3 tox inactive | NIH3T3 tox 2 inactive
CCCN(C)C[C@@H]1Oc2ncc(C#Cc3cccc(OC)c3)cc2C(=O)N([C@H](C)CO)C[C@@H]1C	none (no result: T cruzi growth-1)
C[C@H]1CN([C@@H](C)CO)C(=O)c2cccc(NC(=O)c3nc4ccccc4s3)c2O[C@@H]1CN(C)Cc1ccc(C(F)(F)F)cc1	none (no result: C diff growth)
O=C(c1ccc(F)cc1)N1CCCCN2[C@H](C1)[C@@H](c1ccc(-c3ccc(F)cc3)cc1)[C@@H]2CO	T cruzi growth-1 98 | T cruzi growth-2 103 | T cruzi growth-3 inactive | NIH3T3 tox 43 | NIH3T3 tox 2 103
CCCNC(=O)Nc1ccc2c(c1)C(=O)N(C)C[C@H](OC)[C@@H](C)CN(C(=O)C1CCOCC1)[C@H](C)CO2	none (no result: C diff growth)
COc1ccc2c3c([nH]c2c1)[C@@H](CO)N(C(=O)Nc1ccccc1F)CC31CCN(C(C)=O)CC1	none (no result: T cruzi growth-1)
C[C@@H]1CN([C@@H](C)CO)C(=O)c2cc(NS(=O)(=O)c3ccc(Cl)cc3)ccc2O[C@H]1CN(C)CC1CC1	T cruzi growth-1 inconclusive | T cruzi growth-2 inactive | T cruzi growth-3 inactive | NIH3T3 tox inactive | NIH3T3 tox 2 30.7
C[C@@H]1CN([C@H](C)CO)C(=O)c2cc(-c3ccc(C(=O)N(C)C)cc3)cnc2O[C@H]1CN(C)C	none
C[C@H]1CN([C@@H](C)CO)C(=O)c2cc(C#CCN(C)C)cnc2O[C@H]1CN(C)C(=O)Nc1ccccc1F	none
O=C(Nc1ccccc1F)N1CC(=O)N2[C@H](CO)[C@H](c3ccc(-c4cccnc4)cc3)[C@@H]2C1	none (no result: T cruzi growth-1)
COc1ccc(S(=O)(=O)N(C)C[C@@H]2OCCCC[C@@H](C)Oc3ccc(NC(=O)Nc4ccccc4)cc3C(=O)N([C@H](C)CO)C[C@@H]2C)cc1	none
COc1cccc(C#Cc2ccc3c(c2)O[C@@H](CN(C)C(=O)c2ccccn2)[C@@H](C)CN([C@H](C)CO)S3(=O)=O)c1	T cruzi growth-1 inconclusive
N#Cc1cccc(-c2ccc([C@H]3[C@H](CO)N4CCCCN(C(=O)Nc5ccccc5)C[C@@H]34)cc2)c1	T cruzi growth-1 99 | T cruzi growth-2 110 | T cruzi growth-3 inactive | NIH3T3 tox 46 | NIH3T3 tox 2 106
C[C@@H]1CN([C@H](C)CO)S(=O)(=O)c2ccc(-c3ccccc3F)cc2O[C@H]1CN(C)S(C)(=O)=O	none
CC(=O)N(C)C[C@H]1Oc2cc(-c3ccccc3C)ccc2S(=O)(=O)N([C@H](C)CO)C[C@@H]1C	none
C[C@@H]1CCCCO[C@H](CN(C)Cc2ccc3c(c2)OCO3)[C@@H](C)CN([C@H](C)CO)C(=O)c2cc(NC(=O)Nc3ccc(F)cc3)ccc2O1	T cruzi growth-1 98.2 | T cruzi growth-2 111.8 | T cruzi growth-3 inactive | NIH3T3 tox inactive | NIH3T3 tox 2 inactive
N#C[C@H]1[C@H](c2ccc(-c3ccccc3)cc2)[C@H](CO)N1C(=O)Cc1ccncc1	T cruzi growth-1 102 | T cruzi growth-2 110 | T cruzi growth-3 inactive | NIH3T3 tox inactive | NIH3T3 tox 2 inconclusive
C[C@@H]1CN([C@@H](C)CO)C(=O)c2cc(C#Cc3cccnc3)cnc2O[C@H]1CN(C)C(=O)CC1CC1	none
O=C(C[C@@H]1C[C@H]2c3cc(NS(=O)(=O)c4ccccc4)ccc3O[C@H]2[C@H](CO)O1)N1CCCCC1	T cruzi growth-1 104 | T cruzi growth-2 inactive | T cruzi growth-3 inactive | NIH3T3 tox inactive | NIH3T3 tox 2 40
C[C@@H]1CN([C@H](C)CO)C(=O)c2cccc(N(C)C)c2O[C@H]1CN(C)C(=O)Nc1ccc(C(F)(F)F)cc1	none
C[C@H](CO)N1C[C@H](C)[C@@H](CN(C)S(=O)(=O)c2cn(C)cn2)Oc2ccc(NS(=O)(=O)c3ccc(F)cc3)cc2C1=O	none (no result: T cruzi growth-1)
OC[C@H]1[C@@H](c2ccc(-c3cccc(F)c3)cc2)[C@@H]2CN(Cc3cncnc3)CCCCN12	none
CNC[C@@H]1OCCCC[C@H](C)Oc2ccc(NC(=O)Nc3ccc(C(F)(F)F)cc3)cc2C(=O)N([C@H](C)CO)C[C@@H]1C	none (no result: Pf Dd2 inh)
